Bioassay records (PubChem BioAssay)
Shown are actives, neighbours in structure and some others; about 19% of the full set was active somewhere.
HT1080-NT tox – kills 2HG-producing HT-1080-NT fibrosarcoma cells | HT-1080-NT fibrosarcoma viability, CellTiter-Glo ATP luminescence, 48 h | Potency, µM (highest dose often 46.1 µM), without a hit: top-dose activity, negative = less viability, most hits filed as cytotoxic | hit rate 1.6% among 360,000 | AID 686970;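 note: NT is the 2HG producing partner of a matched IDH1 knockdown line; potency is the fitted concentration of half-maximal effect; 0% = DMSO-treated cells and -100% = media-only wells without cells; nearly all actives have a fitted effect of over 55% in size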
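Read-out is CellTiter-Glo luminescence after 10 minutes at room temperature, following 48 hours' compound treatment of HT-1080-NT cells (750 cells/well, RPMI, 5% FBS, 37 degrees C).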
uPA generation – cell surface uPA generation inhibition | hit rate 0.31% among 330,000 | Potency, µM (highest dose often 38.3 µM), for the others: at the highest dose activity change, negative = inhibition, hits mostly inhibitors | cell surface uPA generation assay, qHTS; active = well fitted inhibition curve with a large enough effect; inconclusive = small, poorly fitted or top-dose-only effect; inactive = no such curve, though single readings can be large or run the other way; tested in mouse RAW 264.7 cells; note: potency is the fitted concentration of half-maximal effect; nearly all actives have a fitted effect of over 55% in size
TDP1 cell CPT – DT40-hTDP1 cell growth loss with CPT; chicken DT40 Tdp1-/-;hTDP1 cells + 20 nM CPT, ATP luminescence, 48 h; Potency, µM (highest dose often 46.2 µM), for the others: at the top dose activity change, negative = growth inhibition, actives largely listed as inhibitors; hit rate 12% among 420,000; AID 686979; note: potency is the fitted concentration of half-maximal effect; nearly all actives have a fitted effect of over 55% in size
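Chicken DT40 Tdp1-/- cells complemented with human TDP1, 400 cells/well, exposed to compounds plus 20 nM camptothecin for at least 48 h at 37 C; viability read as ATP content by CellTiter-Glo luminescence.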
IL-1B inflam inh – inflammasome signaling inhibition, IL-1 beta readout | THP-1 LPS/ATP IL-1B secretion, AlphaLISA, 16 h; active compounds read low | activity change, % at 57.5 µM | hit rate 4.7% among 360,000; in the data active = activity change below about -50%; inconclusive = mostly about -30% to -49%
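Secreted IL-1B measured by AlphaLISA bead assay after 16 h compound exposure of THP-1 cells; compounds (final up to 57.5 uM) added 1 h before LPS (250 ng/mL) and ATP (1.25 mM) stimulation; lower signal means less secretion.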
TDP1 cell noCPT – qHTS for Inhibitors of human tyrosyl-DNA phosphodiesterase 1 (TDP1): qHTS in cells in absence of CPT | DT40 Tdp1-/- hTDP1 cells, no CPT, ATP luminescence, 48 h | Potency, µM (doses to about 46.2 µM), without a hit: top-dose activity change, negative = growth inhibition, usual class: inhibitors | hit rate 15% among 420,000 | AID 686978, 2013; note: potency is the fitted concentration of half-maximal effect; nearly all actives have a fitted effect of over 55% in size
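A cellular qHTS used chicken DT40 cells lacking endogenous Tdp1 but carrying stably transfected human TDP1. Compounds were applied without camptothecin, and cell growth kinetics were judged by ATP-dependent luminescence after ≥48 hr.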
HT1080 IDH1KD tx – toxicity to HT-1080 IDH1 knockdown cells (counter line). HT-1080 IDH1 knockdown viability, ATP luminescence, 48 h. Potency, µM (highest dose often 46.1 µM), for inactives: top-dose activity, negative = toxicity, most hits filed as cytotoxic. hit rate 2% among 360,000. AID 686971;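 note: potency is the fitted concentration of half-maximal effect; 0% = DMSO wells and -100% = cell-free medium wells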
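Using the IDH1-knockdown HT-1080 line run in the same batch and compound series as the NT line, viability after 48 h at 37 °C was determined by CellTiter-Glo luminescence and expressed as % activity.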
* hit, by the source's call; i = inactive; ? = inconclusive; . = no result given; ! = not confirmed by another sample; [ ] = remark or other dose. Unless noted, calls come from the whole dose curve; as a rule, active = well fitted curve in the direction sought with a large enough effect; inconclusive = small, poorly fitted or top-dose-only effect, or another doubt; inactive = no such curve, though single readings can be large; an effect the other way counts as inactive or inconclusive. Unless noted, % is set by controls: 0 for no effect and ±100 for the full control effect.

SMILES | HT1080-NT tox | uPA generation | TDP1 cell CPT | IL-1B inflam inh | TDP1 cell noCPT | HT1080 IDH1KD tx
Oc1c(Cl)cc(Cl)cc1CNc1ccccn1 | -22% | -1% | 6% | ? | 6% | ?
CC(=O)NCCc1c[nH]c2ccc(O)cc12 | 27% | -3% | 18µM*! | 2 | -18% | 5%
CCn1cc(C(=O)NCc2ccc(F)cc2)c(=O)c2cc(S(=O)(=O)N(C)C)ccc21 | . | . | -25% | . | ? | .
c1ccc(Cn2c(Sc3nnnn3-c3ccccc3)nnc2-c2ccccc2)cc1 | -17% | ? | ? | -59* | ? | -9%
COc1ccc(C(=O)c2sc(Nc3ccccc3F)nc2N)cc1 | 13% | 17% | ? | ? | 12µM* | 3%
COc1ccc(Br)c2c1-c1nc(NC(=O)c3ccccc3F)sc1C2 | . | . | 21µM* | . | 18µM* | .
C=CCN1c2ccccc2[C@]23C[C@@H](C(=O)OC)N(C(=O)OCC)C2=NC(C(=O)OC)=C(C(=O)OC)[C@H]13 | 5% | -27% | ? | 23 | -1% | 7%
CCN(CC(=O)Nc1ccc2c(c1)OCCO2)C(=O)CC(NC(C)=O)c1ccccc1 (centres undefined) | 0% | 11% | 5% | -5 | 7% | 7%
CC1(C)Cc2c(sc(NC(=O)c3ccc(S(=O)(=O)N4CCCCCC4)cc3)c2C(N)=O)C(C)(C)N1 | -19% | 5% | ? | i | -10% | ?
Cc1nn(-c2ccccc2)c2c1C(c1ccc(Br)s1)C(C#N)=C(N)O2 (centres undefined) | -9% | -2% | ? | 10 | 12µM* | -3%
CSCCC(C(=O)Nc1c(C)cccc1C)N1CCC(Cc2ccccc2)CC1 (centres undefined) | ? | . | 16µM* | -25 | 18µM* | ?
CCN(CC)S(=O)(=O)c1cc(C)c(C)cc1OCC(=O)NC1CCCC1 | 0% | 13% | 15µM* | -4 | 21µM* | -13%
CCSc1nnc(NC(=O)CSc2nc3c(c(=O)n2CCOC)SC(C)C3)s1 (centres undefined) | -5% | -14% | 16µM* | 26 | 23µM* | -8%
O=C(Nc1cccc2ccccc12)c1csc([C@@H]2C[C@H](O)[C@@H](CO)O2)n1 | 26% | . | -26% | 4 | -20% | 10%
COc1ccc(-c2csc(C(C)(NC(C)=O)c3ccccc3)n2)cn1 (centres undefined) | 11% | . | ? | -4 | ? | 2%
COc1ccc2c(c1)sc1ncc(C(=O)NCc3cccc(C)c3)c(=O)n12 | . | . | 4% | . | 5% | .
OCC1(Cc2ccccc2)CCN(Cc2ccc(C(F)(F)F)cc2)CC1 | 3% | -1% | 23µM* | -51* | 18µM* | -12%
Cn1c2ccccc2n2c(=O)c(=O)n(CC(=O)c3ccc(Cl)cc3)nc12 | 14% | 1% | -4% | 22 | 1% | 12%
C[C@H](CO)N1C[C@H](C)[C@@H](CN(C)S(=O)(=O)c2cn(C)cn2)Oc2ccc(NC(=O)NC3CCCCC3)cc2C1=O | 8% | 17% | 3% | -4 | -1% | 6%
COc1ccc(CCNC(=O)CSCc2ccc(Cl)cc2)cc1OC | 2% | -1% | ? | -7 | ? | 10%
COc1cc(NC(=O)NC(C)c2c(-n3cccc3)sc3c2CCN(C)C3)cc(OC)c1 (centres undefined) | . | . | 23µM* | . | 23µM* | .
Cn1nnnc1SCCCNCc1cc(Br)ccc1OCc1ccccc1F | . | . | 16µM* | . | 16µM* | .
CCN(CC)c1cc2c(cc1F)c(=O)c(S(=O)(=O)c1ccccc1)cn2Cc1ccccc1 | . | . | 15µM* | . | 16µM* | .
Cc1ccc(Nc2ccc(N3CCN(C(=O)c4cccc([N+](=O)[O-])c4)CC3)nn2)cc1 | . | . | ? | . | 16µM* | .
CC1=CC2C(C(O)CC3(C)C2CC(C)C32OCOC23COCO3)C2(C)C/C(=C\O)C(=O)C=C12 (centres undefined) | 18µM* | -16% | 1.6µM* | -104* | 2.6µM* | 7.3µM*
SMILES | HT1080-NT tox | uPA generation | TDP1 cell CPT | IL-1B inflam inh | TDP1 cell noCPT | HT1080 IDH1KD tx
CC(C)(O)C#Cc1ccc(C(=O)NC2CCCCC2)s1 | -7% | 3% | -2% | -23 | ? | -16%
O=C(NCc1ccncc1)c1cnn(-c2nccc(-c3cccs3)n2)c1C1CC1 | . | . | -7%[9.04 µM] | . | -11% | .
CCCN1Cc2cccc(C(=O)Nc3cc(OC)cc(OC)c3)c2C1=O | 0%[9.24 µM] | . | -22% | 0 | -21% | -1%
C=CCn1c(C)cc(C(=O)CSc2nnc3n(CCC)c(=O)c4ccccc4n23)c1C | -1% | 0% | 21µM* | 5 | 18µM* | 20%
c1ccc(CNc2nc3ccccc3c3nc(-c4ccccc4)nn23)cc1 | . | . | ? | . | 2.6µM* | .
NS(=O)(=O)c1ccc(CCNc2ccn3nc(-c4ccc(OCCN5CCOCC5)cc4)cc3n2)cc1 | ? | . | 18µM* | -11 | 15µM* | -15%
CCN(CC)CCCNC(=O)c1ccc(S(=O)(=O)Nc2ccc(C)c(C)c2)cc1 | -20% | 0% | ? | -4 | 16µM* | -11%
CCOC(=O)CCCNC(=O)CSc1nnc(-c2ccccc2)c(-c2ccccc2)n1 | -1% | 3% | ? | 2 | ? | 5%
O=C1CCN(Cc2ccccc2)C=C1c1ccc(Br)cc1 | -19% | ? | 18µM* | ? | 23µM* | -17%
COCCCNc1ccn2nc(-c3ccc(OCCN4CCOCC4)cc3)cc2n1 | 15% | . | ? | -23 | 12µM* | 21%
O=C1C(=Cc2ccccc2[N+](=O)[O-])Cc2ccccc21 | ? | . | 2.6µM* | -103* | 3.3µM* | ?
Cc1ccc(CNC(=O)c2ccc3c(c2)S(=O)(=O)c2ccccc2C3=O)o1 | 0% | -5% | ? | -25 | 16µM* | 0%
NNC(=O)c1cccn(Cc2cccc(C(F)(F)F)c2)c1=O | -5% | -8% | 15µM* | -2 | ? | -15%
NS(=O)(=O)c1cccc(NC(=O)COC(=O)Cc2ccc(S(=O)(=O)N3CCCCC3)s2)c1 | 8% | 9% | -1% | 25 | 25% | 0%
COc1cccc(CN2CCc3nc(Nc4ccc5c(c4)OCCO5)ncc3C2)c1OC | . | . | 21µM* | . | 8.2µM* | .
Cc1cc(C)cc(-n2ccn(Cc3ccccc3C)c(=O)c2=O)c1 | . | . | -21% | . | -29% | .
CC1Cc2ccccc2N1C(=O)Cn1cnc2ccccc21 (centres undefined) | -1% | -2% | ? | 9 | ? | -12%
Cc1cc(C)n(-c2ccc(C(=O)N3CCc4c(cnc(C)c4CNC(=O)c4ccccc4F)C3)cc2)n1 | . | . | -7%[9.04 µM] | . | -10% | .
N#Cc1ccc(C(=O)N2CCCCC2c2cc(C(=O)Nc3ccccc3Cl)no2)cc1 (centres undefined) | 25% | . | -26% | -6 | ? | 18%
NNC(=O)c1[nH]c2ccc(Cl)cc2c1-c1ccccc1 | ? | -6% | ? | 26 | 21µM* | ?
Cc1cc(C)n(-c2ccc(C(=O)Nc3cccc([N+](=O)[O-])c3)cc2)n1 | ? | 1% | -23% | ? | ? | -14%
Cc1[nH]nc(C(=O)NN=Cc2ccccc2Cl)c1N=NN(C)C | 21µM* | -11% | 9.2µM* | -12 | 6.5µM* | 23µM*
